This note sets out measurements from PubChem BioAssay AID1508600 (Functional Genomics Laboratory (NCATS/FGL), 2020).

Among all 53,000 sequences or so, about 3,700 (7%) were called active. Only a selection was taken, and actives are over-represented in it overall. Values without a mark were called inactive.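 Rule for the calls: active = gene knockdowns whose robust z-score for IL-1 alpha signal is at least 2 or at most -2, so actives lie on both sides; inactive = the rest.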

The assay can be described thus: Components of the Cytosolic LPS Sensing Pathway: Gene Identification via Genome-wide siRNA Screen.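 Note: robust z of the log signal after scaling to non-targeting control siRNA wells of the plate.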 To be noted: RAW264.7 macrophages, IL-1a HTRF, actives lie on both sides, screened at 100 nM (by protocol), cells primed 5 h with Pam3CSK4 first. In outline:
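RAW264.7; siRNA 100 nM final, RNAiMAX, 48h 37 degrees C; Pam3CSK4 5 h; LipidA + TransIT-TKO 24 h; IL-1a HTRF; CellTiter-Glo viability; robust z vs negative-control median.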
For orientation: TR-FRET usually uses a lanthanide donor and a delayed reading to cut background.
Take GGUCACAAACAGAUUAAUUTT against Ahcy: the z-score is -0.404.

In the case of CGAGUGCUUCUCUUGACAUTT against Mrpl22, the z-score is -0.43.

On to GGUCUUUGAGUCUACACAGTT against Pde4dip, for which the z-score is -2.52 (active).

On to GUUCCCUACAAGUUCUUCCTT against Phox2a, for which the z-score is 1.54.

Consider GGACAGACAAAUACAAGAGTT against Tmco1, for which the z-score was 0.428.

On to GGGAUAACACUCCUGUUUUTT against F630111L10Rik, for which the z-score is -1.06.

Consider GGUGGGAAGAGGAAUACACTT against Iffo1, for which the z-score is 4.73 (active).

GGCACGUUAUGAAGACCAGTT against Ttc6: the z-score was 1.49.

In the case of GAUUCUCAUCUCAAUAAGCTT against Serpinb9g, the z-score was 0.439.

With GCUCCAUGAAACCCACUCUTT against Zmiz1, the z-score is -0.656.

In the case of GGUCAGAGAAAUGAUGUCUTT against Osbpl11, the z-score was -1.77.

For the sequence GGACUUUCGUGAGAGAUUUTT against Fpr2, the z-score was 1.16.

Consider GCUACCAUUUGAUCAGUUUTT against Entpd1, for which the z-score was 0.665.

Take GGAUUCCAGAGAAAUGUGATT against Lrrc66: the z-score was -2.62 (active).

For the sequence CCCUAAGCUCUGUUCCCAGTT against Olfr371, the z-score was -0.561.

In the case of GGCACAAGUCCAUGUUGUUTT against Emg1, the z-score was -0.161.

As to CCUAUUAAUAUGGAAAGUGTT against Arcn1, the z-score was 0.675.

For the sequence GGAGAAGCGGCAAAUGGAATT against Fam32a, the z-score is 0.429.

In the case of “GCUUAUGUCGAAUGAUAGCTT against Id2”, the z-score is -4.22 (active).

As for GGGAUAGUUACCUAAGACATT against Adarb2, the z-score was 0.593.

In the case of GCUUCACAUGAAGCAACCUTT against Fam149b, the z-score was -0.102.

With CGUAGCUAAUCCGUAAAAGTT against 1700120K04Rik, the z-score is -1.93.

As for GGGCUUAUUCUGUUAAUAGTT against Mttp, the z-score was -0.215.

GGGAAAAGUAUCCUCUGUUTT against Olfr877: the z-score is -0.968.

Consider GGUGAAAAGAGAUUUGAAUTT against Sp4, for which the z-score was 0.587.

CGAGGUGCUAAUCUGGCCUTT against Dctpp1: the z-score was 0.241.

With GCCACUUCACAGCAAGCUATT against Cdk2ap1, the z-score is 3.27 (active).

Consider GCAAGAUCCAGCCCUAUCATT against Usp17lc, for which the z-score was -0.439.

As to GGGAUCAAUGUCAUCCUUUTT against Nif3l1, the z-score is -0.442.

Regarding GGACACCUCGAGAUUCUCUTT against Actl11, the z-score is -0.186.

GGAGCUGAGCAACAUCACATT against Il13: the z-score is -1.35.

As to GGUUCAAAUGUUCUCCAUATT against 9530080O11Rik, the z-score is 2.55 (active).

Consider GGUCUGGAAAACCAGCUUATT against D630039A03Rik, for which the z-score is 1.04.

As to GGCCUCGAACAGUUUAUUATT against Snx12, the z-score was 0.471.

GGAUCUGGACUUAAUGCUCTT against Tfeb: the z-score was -0.383.

“GGCAGACAUAAGGCUUUCUTT against Olfr1056”: the z-score is -0.754.

Regarding GCAAGCCCUGGAAGAAUUATT against Nat8, the z-score is 2.26 (active).

For GGUGAACUUGUGUCUCACUTT against Tango2, the z-score is 0.0582.

For GCCUAAGAAAUUAGUGAAUTT against Rflna, the z-score is 0.204.

Regarding GGACAUUUCACAAGUCAAATT against Eloc, the z-score was 1.81.

As to GGAAUACGGAUUGAUGGAGTT against Fli1, the z-score was 2.19 (active).

On to GGUAUUUCUUUGUGGUGCUTT against Ptch2, for which the z-score is 1.45.

Regarding GGCUAAAGUGAGCUCUUCATT against Nob1, the z-score was -0.947.

As to GCCACAACCACCUGAACUUTT against Amigo1, the z-score is -0.854.

As for GCAUUUUGUGGAAAAGGCUTT against Olfr582, the z-score is -2.19 (active).

With CCGCUGAAAAUGGAAGUUATT against Mrgprb4, the z-score was -2.21 (active).

On to GGAAUUAUGAUGUAGACAGTT against Garre1, for which the z-score is 0.662.

As for GGAUCAUCCAAGUGUUCCGTT against Olfr555, the z-score is 1.51.

Consider GGGAGACCUGCUACUAUUGTT against Gtf3c2, for which the z-score was 2.58 (active).

Turning to GUGUUUCCUUGUUAAGAUUTT against Bloc1s4, the z-score was -0.841.

Turning to GCAGAGAGGAUAACUGACCTT against Slc25a44, the z-score was -0.723.

Take GGUUGGAAAUGACUAAUAATT against Slco6c1: the z-score is -1.01.

Take CCCAUGGAAAUCCUCAGUATT against Ctsa: the z-score was -2.1 (active).

Take GAUUUCAAGAUCCAGACUCTT against Riiad1: the z-score was -0.435.

For GCUACAGAAACCCGGGUAGTT against Jsrp1, the z-score is -1.46.

For the sequence GCUCUCUGAAAGAGUAUUGTT against Khdrbs2, the z-score was 0.963.

Regarding GGCCCAUUUUGGUGUGCAUTT against Hyal3, the z-score was -2 (active).

For GCUGUAACCAACAUACCUCTT against Inka1, the z-score is -0.91.

Regarding GGCGAAAGUGCUUUUCCUGTT against Gbp8, the z-score was 1.03.

On to GGACAGGAUGAGUUUGACATT against Rhou, for which the z-score was -1.52.

UGUGACUAUUGUUACUGUGTT against Olfr1512: the z-score is -1.06.

As to GGAUAGACAGAAAUUCUCATT against Flot1, the z-score is 1.43.

For the sequence GGGCAUGUGAAGAUGUGCGTT against Map2k3, the z-score was -0.272.

GCUUGAAUGGAGCGAAUCGTT against Chat: the z-score was 4.86 (active).

As for GGUUAUCGGUUGUACAUAUTT against Chd3, the z-score is 1.03.

As to GGAGAAUCUUCAACACUGGTT against Adprh, the z-score was -0.951.

In the case of GCUCACUCUUUCCAACUAUTT against Ubox5, the z-score is 0.465.

As to GGAACGAAUUUUAGAUGCATT against Rbbp8, the z-score is 1.14.

For GGGCAGUAAGGACAGUUUUTT against Oaz1, the z-score is 0.406.

For the sequence GGGCAGAAUGCCAGUGUACTT against Kif22, the z-score is -0.305.

Turning to GCCGUUACUGAGCUGAAAUTT against Allc, the z-score is -0.866.

On to GGCACUUCUUAAUCCCACATT against Nfe2, for which the z-score is -2.41 (active).

For CCACUGGUUCACCUAUAAUTT against Psma5, the z-score was 0.092.

As for GGCAUUAGAGCAGAGUCGUTT against Trmu, the z-score is -1.29.

Take CGAACCUGUUGACGGAUUCTT against Wnt1: the z-score is 0.563.

With GGAAGAAUGUAAGUAUACCTT against Zscan12, the z-score was 1.68.

Consider GGAUAACCCUCAGAAGUCCTT against Was, for which the z-score is 0.664.

CCUAUGCUAUGUAGUUUAATT against Adam21: the z-score is 5.58 (active).

As for GGUUUCACAUUCAUCAACUTT against Ccdc14, the z-score was -1.02.

Turning to GCCGAGUCUCAGCUUGUAATT against Dnajc3, the z-score is 0.258.

Regarding GGACAGUUCAGAACAAAUUTT against Ccbe1, the z-score was -0.168.

Regarding GGAGUAUUACGUCUGAUAUTT against Nrxn1, the z-score was 2.39 (active).

Consider UACCCGAAUGCAGACAGGATT against Raet1a, for which the z-score was 0.667.

Turning to “GGUAGUAGGAGGAAUGACGTT against Ccdc93”, the z-score was -0.353.

Regarding GGAUAACCAACAAGGUUUUTT against Mgst1, the z-score was 0.701.

As for GGUUUGUCAACAAGUGUCATT against Dicer1, the z-score was -2.17 (active).

As to GGACAAACCUUGGAAGAUUTT against Ccdc166, the z-score was -0.24.

Consider CCUUGUGUAUGAAAUACUUTT against Taf1b, for which the z-score is -0.282.

With CCAGAAACUAGCCUACUACTT against Vgll2, the z-score is 0.395.

Take GGCCUUUUCUUCUUUUUGUTT against Mill1: the z-score is 0.653.

For “GGAUGCUUUAACUUCAAACTT against Crebrf”, the z-score is 2.56 (active).

Regarding GGCCUUUGGGAAAACAUGGTT against Zcchc14, the z-score is -2.16 (active).

Take GGAAAAGGUGGCCUACACATT against Rhox11: the z-score was -1.7.

As for GUUUCUCCAUGGAGUCAUUTT against Psmb5, the z-score is -0.742.

Consider CCACUUUAGCUCCUUUAAGTT against Tet3, for which the z-score is -0.438.

In the case of GGGAGUGAGUUCUGGAGUGTT against Capn2, the z-score was 0.815.

Take GGACCAUCACUUCCAGCUATT against Rab1b: the z-score is -0.726.

For the sequence CGACUUCACCUUAUUCCUGTT against Nle1, the z-score was 0.811.

On to GGAAACAACCAUCGAGGUUTT against Cyp4x1, for which the z-score was -0.31.

For GGAGGUAAAUGAAAAAUCUTT against Nop56, the z-score is 0.611.

Regarding GGCUGUGGUAUUUUUGGUUTT against Vopp1, the z-score was 2.15 (active).

Consider “GCAGACAGAGUUUUAACGUTT against Fancl”, for which the z-score is -0.381.

As to GGAGCAAAUGAUCAAUAAATT against Serpina3b, the z-score is -0.364.

In the case of CGUAAAACUCUUAGGCAUGTT against Npm1, the z-score is 1.13.

As to GGUUAUCUUUGGGACUUAATT against Lrmp, the z-score is -1.66.

Turning to CGGUAAUCUUAUGACAACUTT against Gpc6, the z-score is 1.06.

GGUGCCGAACGUGUAAUUATT against Rarb: the z-score is 0.936.
